Source: the supplement of paper PMC12669032
Where “and” joins values, the source holds several entries; their conditions need not be identical. Equal entries are not always repeated. Unmarked numbers belong to inactive results.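 The calls were made as follows: active = AUC reduced over 20% with Padj below 0.05 in at least 2 of 3 replicates; inactive = otherwise.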

System: Akkermansia muciniphila
Experiment: growth AUC relative to DMSO control (median of replicates) (fraction); higher = more growth (less inhibition), active = hit call of the paper
Settings: 20 µM; 24 h
How it was run: (§1)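 Hourly OD600 readings over 24 h tracked anaerobic gut bacterial monocultures grown at 37 °C in mGAM from OD600 0.05 with 20 µM compound (1% DMSO). After the minimum OD was set to 0, area under the growth curve was normalised to the plate median of solvent-only wells, or to row and column medians on the industrial chemical plate. Values are medians of three biological replicates grown on separate days.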

Row | SMILES | growth AUC
1 | Cc1cccc(C)c1N | 0.917
2 | C=CCOC(=O)C(C)(C)OC(=O)c1cc(-n2c(=O)cc(C(F)(F)F)n(C)c2=O)ccc1Cl | 1.14
3 | CCOP(=O)(NC(C)C)Oc1ccc(S(C)(=O)=O)c(C)c1 (stereo not drawn) | 1.03
4 | Cc1cc(OC(=O)N(C)C)nn1C(=O)N(C)C | 0.959
5 | CCCCCCCCSC(=O)Oc1cc(Cl)nnc1-c1ccccc1 | 1.01
6 | CC1(C(=O)Nc2ccc(O)c(Cl)c2Cl)CCCCC1 | 0.827
7 | CC(Oc1ccc(Oc2ccc(Cl)cc2Cl)cc1)C(=O)O (racemic) | 0.812
8 | C[Si](Cn1cncn1)(c1ccc(F)cc1)c1ccc(F)cc1 | 0.895
9 | CN(C)C1CSSSC1.O=C(O)C(=O)O | 0.941
10 | COP(=S)(OC)SCn1nnc2ccccc2c1=O | 1.09
11 | CCSC(=O)N1CCCCCC1 | 0.873
12 | O=C(O)c1c(Cl)ccc2cc(Cl)cnc12 | 0.898
13 | CCCSP(=S)(OCC)Oc1ccc(SC)cc1 (stereo not drawn) | 0.897
14 | Cc1cc(C(F)(C(F)(F)F)C(F)(F)F)ccc1NC(=O)c1cccc(I)c1C(=O)NC(C)(C)CS(C)(=O)=O | 1.06
15 | Cc1cc(Cl)ccc1O | 1.04
16 | COc1cc(OC)nc(NC(=O)NS(=O)(=O)c2ncccc2C(=O)N(C)C)n1 | 1
17 | Cc1cccc2sc3nncn3c12 | 0.892
18 | CCC(C)c1cc([N+](=O)[O-])cc([N+](=O)[O-])c1O (stereo not drawn) | 1.07
19 | CCOP(=S)(OCC)SCSC(C)(C)C | 1.04
20 | CCNc1nc(Cl)nc(NC(C)(C)C#N)n1 | 0.889

Row | SMILES | growth AUC
21 | Cc1ccccc1C(=O)Nc1cccc(OC(C)C)c1 | 0.926
22 | N#CN=C1SCCN1Cc1ccc(Cl)nc1 | 0.871
23 | COP(=O)(OC)Oc1ccc(S(C)=O)c(C)c1 (stereo not drawn) | 0.935
24 | COCC(=O)N(c1c(C)cccc1C)[C@H](C)C(=O)OC | 0.94
25 | CC(=NC#N)N(C)Cc1ccc(Cl)nc1 | 0.993 and 0.945
26 | CC1(C)C(C(=O)OC(C#N)c2cccc(Oc3ccccc3)c2)C1(C)C (stereo not drawn) | 0.879
27 | CNC(=O)Oc1cc(C)c(N(C)C)c(C)c1 | 1.02
28 | CN(C)C(=S)SSC(=S)N(C)C | 0.83
29 | CCOP(=S)(OCC)SCn1nnc2ccccc2c1=O | 0.989
30 | [CH3][Hg][Cl] | 0.749
31 | CCCCc1c(C)nc(NCC)nc1OS(=O)(=O)N(C)C | 1.07
32 | CC1(C)[C@H](/C=C(\Cl)C(F)(F)F)[C@@H]1C(=O)O[C@@H](C#N)c1cccc(Oc2ccccc2)c1 | 1.14
33 | CCCN(CCOc1c(Cl)cc(Cl)cc1Cl)C(=O)n1ccnc1 | 1.05
34 | CCOP(=S)(OCC)Oc1cc(Cl)c(Br)cc1Cl | 0.917
35 | C/C(=N\NC(=O)Nc1cc(F)cc(F)c1)c1ncccc1C(=O)[O-].[Na+] | 1.33
36 | C1=Cc2cccc3cccc1c23 | 1.01
37 | CCc1ccc(C(=O)NN(C(=O)c2cc(C)cc(C)c2)C(C)(C)C)cc1 | 0.924
38 | C#CCOc1ccc(CCNC(=O)C(OCC#C)c2ccc(Cl)cc2)cc1OC (stereo not drawn) | 1.02
39 | COC(=O)c1ccccc1S(=O)(=O)NC(=O)Nc1nc(C)nc(OC)n1 | 1.1

System: Bacteroides caccae
Experiment: as above
Settings: 20 µM; 24 h
How it was run: as §1

Row | SMILES | growth AUC
40 | Cc1cccc(C)c1N | 1.04
41 | C=CCOC(=O)C(C)(C)OC(=O)c1cc(-n2c(=O)cc(C(F)(F)F)n(C)c2=O)ccc1Cl | 0.949
42 | CCOP(=O)(NC(C)C)Oc1ccc(S(C)(=O)=O)c(C)c1 (stereo not drawn) | 1.01
43 | Cc1cc(OC(=O)N(C)C)nn1C(=O)N(C)C | 1.02
44 | CCCCCCCCSC(=O)Oc1cc(Cl)nnc1-c1ccccc1 | 0.983
45 | CC1(C(=O)Nc2ccc(O)c(Cl)c2Cl)CCCCC1 | 0.986
46 | CC(Oc1ccc(Oc2ccc(Cl)cc2Cl)cc1)C(=O)O (racemic) | 0.991
47 | C[Si](Cn1cncn1)(c1ccc(F)cc1)c1ccc(F)cc1 | 0.891
48 | CN(C)C1CSSSC1.O=C(O)C(=O)O | 0.98
49 | COP(=S)(OC)SCn1nnc2ccccc2c1=O | 0.98
50 | CCSC(=O)N1CCCCCC1 | 1.05
51 | O=C(O)c1c(Cl)ccc2cc(Cl)cnc12 | 1
52 | CCCSP(=S)(OCC)Oc1ccc(SC)cc1 (stereo not drawn) | 0.998
53 | Cc1cc(C(F)(C(F)(F)F)C(F)(F)F)ccc1NC(=O)c1cccc(I)c1C(=O)NC(C)(C)CS(C)(=O)=O | 1.2
54 | Cc1cc(Cl)ccc1O | 1.02
55 | COc1cc(OC)nc(NC(=O)NS(=O)(=O)c2ncccc2C(=O)N(C)C)n1 | 0.94
56 | Cc1cccc2sc3nncn3c12 | 0.989
57 | CCC(C)c1cc([N+](=O)[O-])cc([N+](=O)[O-])c1O (stereo not drawn) | 0.967
58 | CCOP(=S)(OCC)SCSC(C)(C)C | 0.964
59 | CCNc1nc(Cl)nc(NC(C)(C)C#N)n1 | 1.02

Row | SMILES | growth AUC
60 | Cc1ccccc1C(=O)Nc1cccc(OC(C)C)c1 | 1.01
61 | N#CN=C1SCCN1Cc1ccc(Cl)nc1 | 1
62 | COP(=O)(OC)Oc1ccc(S(C)=O)c(C)c1 (stereo not drawn) | 0.986
63 | COCC(=O)N(c1c(C)cccc1C)[C@H](C)C(=O)OC | 1
64 | CC(=NC#N)N(C)Cc1ccc(Cl)nc1 | 0.979 and 0.959
65 | CC1(C)C(C(=O)OC(C#N)c2cccc(Oc3ccccc3)c2)C1(C)C (stereo not drawn) | 0.995
66 | CNC(=O)Oc1cc(C)c(N(C)C)c(C)c1 | 1.03
67 | CN(C)C(=S)SSC(=S)N(C)C | 0.968
68 | CCOP(=S)(OCC)SCn1nnc2ccccc2c1=O | 0.969
69 | [CH3][Hg][Cl] | 0.912
70 | CCCCc1c(C)nc(NCC)nc1OS(=O)(=O)N(C)C | 1.01
71 | CC1(C)[C@H](/C=C(\Cl)C(F)(F)F)[C@@H]1C(=O)O[C@@H](C#N)c1cccc(Oc2ccccc2)c1 | 0.983
72 | CCCN(CCOc1c(Cl)cc(Cl)cc1Cl)C(=O)n1ccnc1 | 0.886
73 | CCOP(=S)(OCC)Oc1cc(Cl)c(Br)cc1Cl | 0.936
74 | C/C(=N\NC(=O)Nc1cc(F)cc(F)c1)c1ncccc1C(=O)[O-].[Na+] | 1
75 | C1=Cc2cccc3cccc1c23 | 1.02
76 | CCc1ccc(C(=O)NN(C(=O)c2cc(C)cc(C)c2)C(C)(C)C)cc1 | 1.03
77 | C#CCOc1ccc(CCNC(=O)C(OCC#C)c2ccc(Cl)cc2)cc1OC (stereo not drawn) | 0.94
78 | COC(=O)c1ccccc1S(=O)(=O)NC(=O)Nc1nc(C)nc(OC)n1 | 1.02
